# According to PubChem BioAssay AID651707 (NMMLSC, 2012):
# About 170 (7.4%) of roughly 2,300 compounds were called active.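 Rule for the calls: active = over 5% cells positive for green fluorescent reporter, or over 2% positive for both it and APC stain; inactive = the rest, inconclusive results apart.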 The sample as a whole holds a higher share of actives than the screen did.
# Assay: fluorescent artefacts in myeloid progenitor cells – cell-based, flow cytometry, GFP/APC, Cherry Pick01, artefact control for AML myeloid differentiation project, confirmation (AID 651707);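 note: range taken on the double positive population between DMSO and positive control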
# Settings: ER-HoxA9 myeloid progenitors, no estrogen, GFP autofluorescence flow cytometry; hits give high values
row,SMILES,fluorescence response
1,CC/C(=N\NC(=O)c1ccccc1O)c1c(O)n(Cc2ccccc2)c(=O)[nH]c1=O,5.1% (active)
